SMILES strings stand for the structures. Compounds without any hit were thinned out: in the full panel of roughly 83,000, 20% have a hit.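 The endpoint reported here, percent growth, reads 100 for growth as untreated, 0 for no net growth and -100 for all cells dead.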 A number with no mark means an inactive call. Calls of active or inactive are those of the source. How the source made its calls: active means growth percent below 10; inactive means the rest.

Results on 14 molecules are retold here after PubChem BioAssay (NCI).

Some test systems named below: SN12C renal; UO-31 renal; TK-10 renal; ACHN renal; CAKI-1 renal; A498 renal; CCRF-CEM leukemia; MOLT-4 leukemia; SR leukemia.
Common to all, as to assay: NCI-60 one-dose screen, 48 h (100 = growth as untreated, 0 = no growth, -100 = all killed)
Holding throughout (details): 10 µM

As to `COc1cc(NC(=O)CCSc2nc3ccc(C)cc3c(=O)n2Cc2ccccc2)cc(OC)c1OC`, the growth is 89.5% in the test with SN12C renal; 71.2% in the test on UO-31 renal; 96.1% with TK-10 renal; 53.3% in the test with ACHN renal; 65.1% in the test on CAKI-1 renal; 77.6% with A498 renal. In addition, the growth was 105% in the test with CCRF-CEM leukemia, 103% in the test on MOLT-4 leukemia and 95.3% in the test with SR leukemia.

Turning to `CC(=O)N1N=C(c2ccc(Cl)cc2)CC1c1sc(Cl)nc1Cl` (stereo unspecified), the growth was 69.6% in the test on SN12C renal; 40.9% in the test with UO-31 renal; 68.8% with TK-10 renal; 105% with ACHN renal; 75.9% in the test on CAKI-1 renal; 9.27% (active) in the test with A498 renal. The growth in the test on CCRF-CEM leukemia was 93.4%; in the test on MOLT-4 leukemia, 77.6%; in the test with SR leukemia, 58.5%.

In the case of `O=c1cc(-c2ccccc2)[nH]n1-c1nc2ccccc2[nH]1`, the growth was 49.5% in the test on SN12C renal; 38.4% with UO-31 renal; 63.1% in the test with TK-10 renal; 37.2% with ACHN renal; 45.9% in the test with CAKI-1 renal; 1.96% (active) in the test on A498 renal. Moreover, the growth is 11.9% in the test with CCRF-CEM leukemia, -18.6% (active) in the test on MOLT-4 leukemia and 39.3% with SR leukemia.

As for `O=C(Nc1ccc(Cl)cc1)N1NC(c2ccc(Cl)cc2)C=C1c1ccccc1` (stereo unspecified), the growth is 108% in the test on SN12C renal; 85.8% with UO-31 renal; 103% in the test on TK-10 renal; 116% in the test with ACHN renal; 103% with CAKI-1 renal; 103% in the test with A498 renal. In addition, the values for the growth in the test with CCRF-CEM leukemia, in the test with MOLT-4 leukemia and in the test on SR leukemia were 58.3%, 83.7% and 81.4%, respectively.

For `O=C1/C(=C\c2ccccc2)CN(C(=O)c2ccccc2F)C/C1=C\c1ccccc1`, the growth in the test with SN12C renal was 6.12% (active); with UO-31 renal, 12.4%; with TK-10 renal, 53.8%; with ACHN renal, -3.34% (active); in the test on CAKI-1 renal, 30.4%; with A498 renal, 45%. Also, the growth is -7.33% (active) in the test on CCRF-CEM leukemia, -4.02% (active) in the test on MOLT-4 leukemia and -35.1% (active) with SR leukemia.

For the molecule `O=C(Nc1cccc(-n2cc(-c3ccncc3)c(-c3ccc(O)c(Cl)c3)n2)c1)c1cccc(C(F)(F)F)c1`, the growth with SN12C renal is 49.9%; in the test on UO-31 renal, 15.8%; in the test with TK-10 renal, 46.9%; in the test on ACHN renal it was 29.6%; in the test with CAKI-1 renal, 12.2%; in the test with A498 renal it was 57.7%. Besides, the values for the growth in the test with CCRF-CEM leukemia, with MOLT-4 leukemia and in the test on SR leukemia were 19.8%, 29.8% and 18.4%, respectively.

For `COc1cc(Cl)cc(-c2nn(-c3cccc(NC(=O)Nc4cc(C(F)(F)F)cc(C(F)(F)F)c4)c3)cc2-c2ccncc2)c1`, the growth was 9.32% (active) with SN12C renal; -0.18% (active) with UO-31 renal; 30.3% in the test with TK-10 renal; 10.3% in the test on ACHN renal; 8.99% (active) in the test with CAKI-1 renal; -21.6% (active) with A498 renal. Besides, the growth in the test with CCRF-CEM leukemia was -22% (active); with MOLT-4 leukemia it was -24.6% (active); in the test with SR leukemia, -37.9% (active).

On to `CCCCCCN1CCN(Cc2ccc(N(CC)CC)cc2)C(=O)C1=O`, for which the growth with SN12C renal is 50.8%; in the test with UO-31 renal, 34.8%; in the test with TK-10 renal, 25.4%; with ACHN renal, 52.4%; in the test with CAKI-1 renal, 41.6%; with A498 renal it was -4.48% (active). For the same molecule, the growth in the test on CCRF-CEM leukemia was 9.18% (active); with MOLT-4 leukemia, 19.1%; in the test on SR leukemia, 3.37% (active).

For the molecule `COc1cccc(Cn2c(-c3nonc3N)nc3ccccc32)c1`, the growth was 43.8% with SN12C renal; 33.2% with UO-31 renal; 31.7% in the test on TK-10 renal; 46.6% in the test on ACHN renal; 20.5% in the test with CAKI-1 renal; -19.3% (active) in the test with A498 renal. Further, the figures for the growth in the test with CCRF-CEM leukemia, with MOLT-4 leukemia and in the test on SR leukemia were 9.82% (active), 25.6% and -5.32% (active), respectively.

With `C[C@@H]1C=C2C(=O)O[C@@H]3CC[C@H](C1)[C@]23O`, the growth is 81% in the test on SN12C renal; 63.4% in the test with UO-31 renal; 75.8% with TK-10 renal; 72.3% with ACHN renal; 50.6% in the test with CAKI-1 renal; 129% with A498 renal. The figures for the growth with CCRF-CEM leukemia, with MOLT-4 leukemia and in the test on SR leukemia were 18.6%, 62.8% and 18.6%, respectively.

As to `C#Cc1ccc(-n2c(/C=C/c3ccc(Cl)c(F)c3)nc3ncccc3c2=O)cc1`, the growth with SN12C renal is -4.94% (active); in the test on UO-31 renal, -82.5% (active); in the test on TK-10 renal it was -44.6% (active); in the test with ACHN renal, 0.478% (active); in the test on CAKI-1 renal, -14.2% (active); in the test on A498 renal it was -39% (active). Besides, the growth was 1.54% (active) in the test on CCRF-CEM leukemia, -18.6% (active) with MOLT-4 leukemia and -25.2% (active) in the test on SR leukemia.

Take `c1ccc2c(-c3nc(N4CCOCC4)c4c5c(sc4n3)CCCCCC5)cccc2c1`: the growth in the test on SN12C renal is 99.5%; with UO-31 renal, 101%; in the test on TK-10 renal it was 116%; in the test on ACHN renal, 100%; with CAKI-1 renal, 99.2%; in the test on A498 renal it was 102%. Moreover, the values for the growth in the test on CCRF-CEM leukemia, with MOLT-4 leukemia and with SR leukemia were 96.9%, 97.2% and 94.8%, respectively.

`CCC(=O)N1C/C(=C/c2ccc(Cl)cc2)C(=O)/C(=C/c2ccc(Cl)cc2)C1`: the growth in the test on SN12C renal was -26.1% (active); in the test on UO-31 renal, -94% (active); in the test on TK-10 renal, -30.6% (active); with ACHN renal it was -50.7% (active); with CAKI-1 renal it was -20.7% (active); in the test with A498 renal it was -26.7% (active). The growth with CCRF-CEM leukemia is -11.1% (active); in the test on MOLT-4 leukemia, -8.59% (active); in the test on SR leukemia, -27.9% (active).

For the molecule `COc1ccc(-c2cc(/C=C/C(=O)c3cc(OC)c(OC)c(OC)c3)[nH]n2)cc1OC`, the growth is 8.28% (active) in the test on SN12C renal; -92.1% (active) in the test on UO-31 renal; -33.2% (active) in the test on TK-10 renal; -61.9% (active) with ACHN renal; 4.66% (active) in the test with CAKI-1 renal; -2.03% (active) in the test with A498 renal. The growth is 4.09% (active) in the test on CCRF-CEM leukemia, 3.41% (active) in the test with MOLT-4 leukemia and 3.11% (active) in the test with SR leukemia.
